According to PubChem BioAssay:

Each molecule was assayed on glycogen synthase kinase-3 (GSK3A per assay name; protocol says GSK3B) (assay: GSK3 binders on small-molecule microarrays, primary screen, biochemical, small-molecule microarray, 635 nm fluorescence, GSK3A (AID 1103; also: the record names both GSK3A and GSK3B)). Conditions: small-molecule microarray binding, fluorescence 635 nm; higher = more signal.

Row | SMILES | composite z-score
1 | CCOC(=O)[C@H](Cc1ccccc1)NC(=O)CCC1CC(OC(=O)NCc2cccc3ccccc23)CC2(CCCC(COC(=O)NCc3ccc4c(c3)OCO4)O2)O1 (stereo partly drawn) | -0.0333
2 | CCCC[C@H]1CN2[C@@H](CC[C@@H](C)[C@@H]2c2ccc(Br)cc2)C(=O)O1 | 0.707
3 | CCOC(=O)[C@H](CC(C)C)NC(=O)CCC1CC(OC(=O)NCc2ccc3c(c2)OCO3)CC2(CCCC(COC(=O)NCCOc3ccccc3)O2)O1 (stereo partly drawn) | 0.994
4 | CCOC(=O)NN=C1C[C@@H](O)[C@@H](O)[C@@H]2[C@@H]3C(=O)N(CC)C(=O)[C@@H]3CC[C@H]12 | -0.256
5 | COc1ccc(COC(=O)NN=C2C[C@@H](O)[C@@H](O)[C@@H]3[C@@H]4C(=O)N([C@@H](C)c5ccccc5)C(=O)[C@@H]4CC[C@@H]23)cc1 | -0.111
6 | CCN1C(=O)[C@H]2[C@H]3[C@H](O)[C@H](O)CC(=NO[C@H](C)c4cn([C@@H]5COC[C@H]5O)nn4)[C@@H]3CC[C@H]2C1=O | -0.162
7 | C[C@@H]1CC[C@H]2C(=O)O[C@@H](COc3ccc(C(C)(C)C)cc3)CN2[C@H]1c1ccc(Br)cc1 | 0.158
8 | CO[C@H]1COC(=O)CC=C[C@@H](C)COC(=O)[C@H]2CCCN2C(=O)CC=C[C@H]1C | 1.01
9 | CC(CCN1CCCc2nc(C)c(C)cc21)=NO[C@@H](C)c1cn([C@H](CO)Cc2ccccc2)nn1 | 0.471

What follows are molecules tested against Epidermal growth factor receptor (Homo sapiens) (UniProt P00533) (assay: EGFR binders on small-molecule microarrays, primary screen, biochemical, small-molecule microarray, 635 nm fluorescence (AID 1104;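 also: score merges 667 nm emission intensity with spot signal to noise over triplicate slides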)). Conditions: EGFR binding, higher = more signal.
Chain of Epidermal growth factor receptor (Homo sapiens) (P00533 whole entry, looked up): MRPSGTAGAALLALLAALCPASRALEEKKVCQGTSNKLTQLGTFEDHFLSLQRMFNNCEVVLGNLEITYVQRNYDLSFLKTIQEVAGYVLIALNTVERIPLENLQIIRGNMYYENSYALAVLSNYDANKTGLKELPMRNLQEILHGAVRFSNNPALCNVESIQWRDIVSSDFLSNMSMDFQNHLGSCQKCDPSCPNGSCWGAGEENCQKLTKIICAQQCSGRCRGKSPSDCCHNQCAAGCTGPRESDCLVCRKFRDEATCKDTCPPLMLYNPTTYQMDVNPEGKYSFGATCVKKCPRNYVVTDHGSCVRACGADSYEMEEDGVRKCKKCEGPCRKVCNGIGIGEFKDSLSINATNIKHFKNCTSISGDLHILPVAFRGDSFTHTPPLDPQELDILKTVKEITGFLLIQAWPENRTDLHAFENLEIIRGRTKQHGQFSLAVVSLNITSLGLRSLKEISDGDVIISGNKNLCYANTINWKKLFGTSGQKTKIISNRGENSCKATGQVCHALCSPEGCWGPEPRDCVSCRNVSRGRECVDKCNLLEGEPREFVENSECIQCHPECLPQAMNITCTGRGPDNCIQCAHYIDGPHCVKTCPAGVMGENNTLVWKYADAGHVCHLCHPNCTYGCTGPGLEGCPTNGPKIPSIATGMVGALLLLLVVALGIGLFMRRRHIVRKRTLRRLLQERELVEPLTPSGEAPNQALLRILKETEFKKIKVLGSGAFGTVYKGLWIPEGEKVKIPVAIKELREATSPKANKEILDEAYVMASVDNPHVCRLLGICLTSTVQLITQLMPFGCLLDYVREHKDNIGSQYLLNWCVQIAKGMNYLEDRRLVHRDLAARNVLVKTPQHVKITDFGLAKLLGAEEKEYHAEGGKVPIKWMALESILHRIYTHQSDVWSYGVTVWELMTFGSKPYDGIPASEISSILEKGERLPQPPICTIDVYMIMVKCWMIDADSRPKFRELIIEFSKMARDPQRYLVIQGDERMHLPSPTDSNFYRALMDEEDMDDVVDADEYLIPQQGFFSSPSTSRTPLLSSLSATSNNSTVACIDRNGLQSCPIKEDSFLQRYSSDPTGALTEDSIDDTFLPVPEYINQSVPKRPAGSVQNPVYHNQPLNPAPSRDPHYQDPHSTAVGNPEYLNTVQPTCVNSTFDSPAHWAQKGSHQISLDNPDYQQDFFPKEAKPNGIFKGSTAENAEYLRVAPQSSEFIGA

Row | SMILES | composite z-score
10 | O=C1[C@H]2[C@H]3[C@H](O)[C@H](O)CC(=NO[C@@H]4O[C@H](CO)[C@@H](O)[C@H](O)[C@H]4O)[C@H]3CC[C@H]2C(=O)N1c1ccc(F)cc1F | 0.172
11 | CCCNC(=O)OC[C@H]1O[C@H](CCON=C2c3cc(OC)ccc3O[C@H](c3cccc(OC)c3)[C@H]2O)C=C[C@@H]1Oc1ccc(OC)cc1 | 0.474
12 | O=C1[C@H]2CCn3c(=O)n(-c4ccccc4)c(=O)n3[C@H]2[C@H](O)[C@@H]2O[C@H]12 | 0.299
13 | CC(C)=CCCC(C)=CCON=C1C[C@@H](O)[C@@H](O)[C@@H]2[C@@H]3C(=O)N(Cc4ccc5c(c4)OCO5)C(=O)[C@@H]3CC[C@H]12 | 0.426
14 | O=C1[C@H]2[C@H]3[C@H](O)[C@H](O)CC(=NOCc4ccccc4)[C@H]3CC[C@H]2C(=O)N1C1CCCCC1 | 0.511
15 | CC(C)(C)N1C(=O)[C@H]2[C@H]3[C@H](O)[C@H](O)CC(=NOC[C@@H](O)COCc4ccco4)[C@H]3CC[C@H]2C1=O | -0.284
16 | COC(=O)[C@H](C)NC(=O)CCC1CC(OC(=O)NCc2ccc3c(c2)OCO3)CC2(CCCC(COC(=O)NCCC(C)C)O2)O1 (stereo partly drawn) | 0.0295
17 | COC(=O)[C@H](C)NC(=O)CC=C[C@@H](C)[C@@H]1C=C[C@H](O)[C@@H](CO)O1 | 0.643
18 | CC(CCN1CCCCc2nc(C)c(C)cc21)=NOC[C@@H](O)[C@H]1O[C@@H]2OC(C)(C)O[C@@H]2[C@H]1O | 0.774
19 | CC(C)=CCCC(C)=CCON=C1[C@H]2CCn3c(=O)n(-c4ccccc4)c(=O)n3[C@H]2[C@H](O)[C@@H]2O[C@H]12 | 0.752
20 | COc1ccc(OC[C@@H]2CC3[C@@H](c4ccc(Br)cc4)[C@H](C)CC[C@H]3C(=O)O2)cc1 (stereo partly drawn) | 0.885
21 | COC(=O)[C@H](C)NC(=O)CCC1CC(OC(=O)NCCc2ccc(F)cc2)CC2(CCCC(COC(=O)NCC3CCCCC3)O2)O1 (stereo partly drawn) | 0.501
22 | COC(=O)[C@H](C)NC(=O)CCC1CC(OC(=O)NCc2cccc3ccccc23)CC2(CCCC(COC(=O)NCCC(C)C)O2)O1 (stereo partly drawn) | 0.374
23 | O=C1[C@H]2[C@H]3[C@H](O)[C@H](O)CC(=NOC[C@@H](O)COCc4ccco4)[C@@H]3CC[C@H]2C(=O)N1c1cccc(Oc2ccccc2)c1 | -0.094
24 | CCOC(=O)NN=C1C[C@@H](O)[C@@H](O)[C@@H]2[C@@H]3C(=O)N(C[C@@H]4CCCO4)C(=O)[C@@H]3CC[C@H]12 | 0.401
25 | C[C@@H](c1ccccc1)N1C(=O)[C@H]2[C@H]3[C@H](O)[C@H](O)CC(=NOCc4ccccc4)[C@@H]3CC[C@H]2C1=O | -0.169
26 | CCOC(=O)[C@H](Cc1ccccc1)NC(=O)CCC1CC(OC(=O)NCc2ccc3c(c2)OCO3)CC2(CCCC(COC(=O)NCCOc3ccccc3)O2)O1 (stereo partly drawn) | 0.628
27 | C[C@H]1CC[C@H]2C(=O)N[C@H](Cc3ccccc3)C(=O)N2[C@@H]1c1ccccc1 | 0.353
28 | CCN1C(=O)[C@H]2[C@H]3[C@H](O)[C@H](O)CC(=NOCC[C@@H]4C=C[C@H](OC(C)=O)[C@@H](COC(C)=O)O4)[C@@H]3CC[C@H]2C1=O | 0.498
